Source: publication PMC4336329 (PLoS ONE, 2015)
Hit rate of the full screen: of about 310,000 compounds, about 14,000 (4.5%) showed an effect of 50% or more. Effects have a minus sign here. The full list was thinned out, with strong results kept by preference. *1 amine or outer side, *2 acyl side, *3 side chain or, on linkers, in order; H or OH if unused. Where a SMILES comes first, the peptide text is derived from it. Bridges are numbered along the chain shown (N, C = ends). [ ]: non-standard residue; d: D form. ξ: configuration not given here. hSer(Ph(2-I,4-NO2,6-CO)) = O=C([C@H](CCOc1c(I)cc([N+](=O)[O-])cc1C(=O)[*:3])N[*:1])[*:2]; ξD = NC(CC(=O)O)C(=O)O

target: human ether-à-go-go-related gene (hERG) potassium channel (human, UniProt Q12809); assay: primary screen, population patch clamp on CHO cells stably expressing hERG; higher = less effect of the substance
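Also: peak tail current of the secondary pulse compared with the same well before compound.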

Sequence of human ether-à-go-go-related gene (hERG) potassium channel (Q12809 whole entry, looked up): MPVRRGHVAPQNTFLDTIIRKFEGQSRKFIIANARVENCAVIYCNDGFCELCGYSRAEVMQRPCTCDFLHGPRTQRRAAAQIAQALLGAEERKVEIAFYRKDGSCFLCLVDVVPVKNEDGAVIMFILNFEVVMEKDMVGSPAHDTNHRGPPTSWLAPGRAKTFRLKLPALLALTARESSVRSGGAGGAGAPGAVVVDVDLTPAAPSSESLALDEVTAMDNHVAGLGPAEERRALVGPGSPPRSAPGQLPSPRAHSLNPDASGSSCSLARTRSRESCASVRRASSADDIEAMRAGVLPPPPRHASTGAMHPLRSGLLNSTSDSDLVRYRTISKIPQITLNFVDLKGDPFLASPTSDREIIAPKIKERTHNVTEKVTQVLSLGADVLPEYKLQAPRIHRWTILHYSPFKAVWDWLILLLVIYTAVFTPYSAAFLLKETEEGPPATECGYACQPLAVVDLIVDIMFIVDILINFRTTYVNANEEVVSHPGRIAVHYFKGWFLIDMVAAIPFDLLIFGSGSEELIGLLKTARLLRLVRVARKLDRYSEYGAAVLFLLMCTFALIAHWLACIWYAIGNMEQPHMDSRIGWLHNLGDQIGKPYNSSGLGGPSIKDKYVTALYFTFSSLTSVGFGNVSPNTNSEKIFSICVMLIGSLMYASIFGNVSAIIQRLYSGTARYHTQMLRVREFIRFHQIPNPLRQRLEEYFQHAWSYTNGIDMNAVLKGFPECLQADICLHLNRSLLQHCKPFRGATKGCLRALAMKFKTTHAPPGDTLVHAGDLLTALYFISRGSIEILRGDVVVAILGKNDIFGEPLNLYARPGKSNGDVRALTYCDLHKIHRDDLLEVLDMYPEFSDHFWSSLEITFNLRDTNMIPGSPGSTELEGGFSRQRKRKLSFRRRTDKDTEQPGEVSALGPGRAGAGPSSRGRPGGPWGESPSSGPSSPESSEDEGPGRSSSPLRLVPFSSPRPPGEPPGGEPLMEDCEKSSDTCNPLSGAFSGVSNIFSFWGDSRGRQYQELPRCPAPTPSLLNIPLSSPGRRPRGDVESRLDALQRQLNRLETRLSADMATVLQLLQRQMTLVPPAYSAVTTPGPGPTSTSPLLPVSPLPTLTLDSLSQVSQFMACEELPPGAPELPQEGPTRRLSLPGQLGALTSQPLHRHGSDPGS

| Compound | hERG current change (%, negative = inhibition) at 10uM [%] |
| --- | --- |
| Cc1ccc(-c2nnc(SCC#CCOC(=O)c3cccs3)o2)cc1 | 14.3 |
| CCOC(=O)N1CCN(C(=O)/C(=C\c2cccs2)NC(=O)c2cccs2)CC1 | -71.8 |
| O=C(CSc1ccc(-c2cccs2)nn1)Nc1ccccc1 | -35 |
| Cc1ccc(OCC(=O)N/N=C/c2ccncc2)cc1C | 5.75 |
| CCc1cc(C(=O)N2CCN(c3ncc(C(F)(F)F)cc3Cl)CC2)sc1C | -3.1 |
| CCCCOc1ccc(/C=C/C(=O)OCC(=O)N2CC(=O)Nc3ccccc32)cc1OCC | 21.2 |
| Cc1noc(C)c1S(=O)(=O)N1CCN(c2ccccc2)CC1 | -5.33 |
| Cc1ccc(-c2noc(CN3CCN(c4ccccc4F)CC3)n2)cc1 | 8.71 |
| COc1ccc(NC(=O)CS(=O)(=O)c2cn(CC(=O)N(C(C)C)C(C)C)c3ccccc23)c(OC)c1 | -19.3 |
| Cc1ccc(CN2CCSc3ccc(C(=O)NCc4cccnc4)cc32)cc1 | -2.7 |
| O=[N+]([O-])c1ccc(N2CCN(CCOc3nonc3-c3ccccc3)CC2)c(Cl)c1 | -4.17 |
| CN(CC(=O)N1CCN(c2cccc(Cl)c2)CC1)S(=O)(=O)c1cccs1 | -32.9 |
| NC(=O)C(CC(=O)O)NC(=O)[C@@H]1CCOc2c(I)cc([N+](=O)[O-])cc2C(=O)N[C@@H](CCC(=O)O)C(=O)N[C@@H](CO)C(=O)N1 (stereo partly drawn) (ES[hSer(Ph(2-I,4-NO2,6-CO))][ξD]-NH2; lactam N-3) | -5.73 |
| Cc1cc(-c2cc(-c3ccc(Cl)cc3)nc(N)c2C#N)co1 | -1.55 |
| O=C(O)C(=O)O.OC1CCCN(CC(O)COC(c2ccc(F)cc2)c2ccc(F)cc2)C1 (stereo not drawn) | -57.6 |
| CC(C)c1nnc(NC(=O)CC(=O)Nc2ccccc2C(=O)O)s1 | 4.72 |
| CC(=O)N1CCN(C(=O)c2ccc(-c3cccc(C(F)(F)F)c3)o2)CC1 | -53.5 |
| Cc1nn(C)c(C)c1CCC(=O)NC1CC(C)(C)Cc2c1cnn2-c1ccccc1 (stereo not drawn) | -28.1 |
| O=C(CN1CCN(S(=O)(=O)c2ccccc2)CC1)Nc1ccc(Cl)c([N+](=O)[O-])c1 | -65 |
| CCN(CC)C(=O)C(C(=O)c1cccc([N+](=O)[O-])c1)n1cc(Cl)ccc1=O (stereo not drawn) | 24.8 |
| CCOc1cccc(NC(=O)CSc2nc(C)c3c(c2C#N)CCCC3)c1 | 0.331 |
| COC(=O)c1[nH]c2ccc(F)cc2c1NS(=O)(=O)c1ccc(F)c(C)c1 | 0.344 |
| O=[N+]([O-])c1cccc(-c2c[n+]3c(n2-c2ccccc2)SCC3)c1.[Br-] | -42.3 |
| O=C(NCc1ccco1)C1CCN(S(=O)(=O)N2CCOCC2)CC1 | -13.1 |
| CCN1CCN(Cc2cc(OC)c(OC)cc2[N+](=O)[O-])CC1 | 8.59 |
| COc1ccc2c(c1OC)CN(C)CCc1cc3c(cc1C(=O)C2)OCO3 | -81 |
| O=C(COc1ccc(S(=O)(=O)N2CCCCC2)cc1)N1CCOCC1 | 3.54 |

| Compound | hERG current change (%, negative = inhibition) at 10uM [%] |
| --- | --- |
| CCCCOc1ccc(C(=O)N(CC)CC(=O)NCc2cccs2)cc1 | -19.1 |
| O=S(=O)(c1ccc(Oc2ccc(Cl)cc2)c(S(=O)(=O)N2CCCCC2)c1)N1CCCCC1 | -10.1 |
| Cc1ccccc1-c1cc(C(=O)NCc2cccs2)n(CC2CC(c3cccnc3)=NO2)n1 (stereo not drawn) | -26.2 |
| CCN1CCN(C(=S)c2ccc(O)cc2)CC1 | 11 |
| Cc1ccc(OCCC(=O)Nc2ccc3c(c2)OCO3)cc1 | 0.269 |
| NC(=O)Cn1cc(C(=O)C(=O)N2CCOCC2)c2ccccc21 | 1.6 |
| CCOC(=O)c1cnc(SC)nc1Oc1cccc(NS(=O)(=O)c2ccc(F)cc2)c1 | -71.2 |
| CC(CNC(=O)c1ccccc1[N+](=O)[O-])NC(=O)c1ccccc1[N+](=O)[O-] (stereo not drawn) | 1.57 |
| O=C(COc1ccc(Cl)cc1)Nc1ccc2c(c1)nc1n2CCOC1 | -34 |
| COC(=O)c1cc2c(cc1NC(=O)CSCCc1ccccn1)OCO2 | 7.82 |
| CCOc1ccc2nc(C)cc(Nc3ccc(N4CCOCC4)cc3)c2c1.Cl | -73 |
| CCN(CC)c1ccc(NC(=O)COc2ccc(N(C)S(=O)(=O)c3cccs3)cc2)cc1 | 8.15 |
| NC(=O)c1cnn2c(-c3cccc(C(F)(F)F)c3)ccnc12 | -2.33 |
| Oc1ccc(N2CCN(c3nc(-c4cccs4)nc4ccccc34)CC2)cc1 | 16.5 |
| Cn1c(SCc2ccccc2Cl)nc(C(F)(F)F)cc1=O | 1.65 |
| COc1cc(/C=C/C(=O)O)ccc1OS(=O)(=O)c1c(C)cc(C)cc1C | -43.2 |
| COCC(=O)Nc1nc2n(n1)C(c1ccc(Cl)cc1)CC(c1ccc(OC)cc1)N2 (stereo not drawn) | -73.8 |
| CC(=O)c1ccc2c(c1)OCO2 | 16.1 |
| O=C(c1ccc2nc(N3CCOCC3)sc2c1)N1CCCC1 | -10.8 |
| CC1(C)Cc2nc3scc(NC(=O)c4ccccc4)c3cc2CO1 | -0.679 |
| CN(CCOc1ccc(Cl)cc1)C(=O)C1CCN(C(=O)c2ccc(F)cc2)CC1 | -69.9 |
| CCc1ccc(NC(=O)C2CCN(C(=O)[C@@H]3Cc4ccccc4CN3)CC2)cc1 | -59.5 |
| COc1ccc(S(=O)(=O)NCc2cccnc2)cc1NC(=O)c1ccc(C)cc1 | -17.6 |
| O=C(O)c1ccn[nH]1 | -0.906 |
| CC(=O)c1ccc(N2CCN(C(=O)COc3ccc(F)cc3)CC2)c(F)c1 | -71.5 |
| CCOC(=O)CNC(=O)c1cn(CC(C)C)c(=O)c2cc(OC)c(OC)cc12 | -24 |
| C=CCn1c(SC)nc2sc3c(c2c1=O)CCc1ccccc1-3 | 10.3 |
